# Sfp PPTase inh: qHTS Assay for Inhibitors of Bacillus subtilis Sfp phosphopantetheinyl transferase (PPTase); 4'-phosphopantetheinyl transferase ffp (Bacillus subtilis), Q9F4F7; Biochemical Sfp PPTase activity, qHTS; Potency, µM, without a hit: largest response in the series, negative = inhibition, most hits filed as inhibitors; actives 3.5% (n = 310,000);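 also: the enzyme is Sfp with the accession as filed and its product quenches rhodamine fluorescence; 0% = enzyme reaction without inhibitor and -100% = no enzyme wells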
#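 Sfp 15 nM + cpd, 15 min RT; start w/ rhodamine-CoA 5 uM, BHQ-2-YbbR 12.5 uM (final); 50 mM Hepes pH 7.6, 10 mM MgCl2, 0.01% NP-40, 0.01% BSA; read 525/598 nm at 0 and 30 min.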
# JMJD2E inh: qHTS Assay for Inhibitors of Human Jumonji Domain Containing 2E (JMJD2E). Potency, µM (highest dose often 57.1 µM), for inactives: top-dose activity change, negative = inhibition, hits mostly inhibitors. actives 1.6% (n = 230,000). JMJD2E catalytic domain, FDH-coupled NADH fluorescence (FDH is formaldehyde dehydrogenase);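 also: 0% = wells with enzyme and -100% = buffer wells without enzyme; nearly all actives have a fitted effect of over 50% in size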
# Target sequence (B2RXH2 1-337 limits assumed): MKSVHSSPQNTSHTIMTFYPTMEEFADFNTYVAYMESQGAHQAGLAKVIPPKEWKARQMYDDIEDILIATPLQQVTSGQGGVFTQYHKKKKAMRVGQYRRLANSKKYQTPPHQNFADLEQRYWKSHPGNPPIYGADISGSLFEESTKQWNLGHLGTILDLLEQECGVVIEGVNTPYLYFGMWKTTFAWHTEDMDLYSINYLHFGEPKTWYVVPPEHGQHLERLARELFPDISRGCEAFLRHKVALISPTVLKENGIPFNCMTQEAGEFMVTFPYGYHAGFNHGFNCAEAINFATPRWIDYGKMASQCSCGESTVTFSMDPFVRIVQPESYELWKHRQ
# NPSR antagonist: qHTS Assay for Antagonists of the Neuropeptide S Receptor: cAMP Signal Transduction; AID 1461, 2008; actives 1% (n = 220,000); Q6W5P4; Potency, µM (top dose mostly 38.3 µM), inactives show top-dose activity change, negative = inhibition, most hits filed as inhibitors; CHO-NPSR cells, cAMP TR-FRET, antagonist mode; also: % is scaled to controls: 0 for no effect and ±100 for the full control effect; nearly all actives have a fitted effect of over 50% in size
# Target sequence (Q6W5P4 whole entry, looked up): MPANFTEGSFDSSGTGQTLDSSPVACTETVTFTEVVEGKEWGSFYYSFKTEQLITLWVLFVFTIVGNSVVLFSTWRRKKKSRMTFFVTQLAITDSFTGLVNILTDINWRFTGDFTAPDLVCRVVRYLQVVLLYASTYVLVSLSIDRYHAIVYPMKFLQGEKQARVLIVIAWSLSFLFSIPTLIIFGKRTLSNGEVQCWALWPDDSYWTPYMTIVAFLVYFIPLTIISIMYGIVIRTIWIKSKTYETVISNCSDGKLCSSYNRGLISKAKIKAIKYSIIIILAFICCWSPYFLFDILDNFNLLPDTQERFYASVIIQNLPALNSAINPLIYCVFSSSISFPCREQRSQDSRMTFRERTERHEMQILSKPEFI
# IMPase Li inh: qHTS Assay for Identifying the Cell-Membrane Permeable IMPase Inhibitors: Potentiation with Lithium. CHO-M1 cells, IP1 TR-FRET (IP-One), carbachol + lithium. Potency, µM (doses to about 59.4 µM), inactives show top-dose activity, negative = IMPase inhibition, most hits filed as inhibitors. actives 0.35% (n = 210,000). AID 1457, 2008;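 also: IP1 builds up when IMPase is blocked and the TR-FRET signal falls; plate controls were basal vehicle for no effect and high inhibitor control for full effect; nearly all actives have a fitted effect of over 50% in size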
#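 CHO cells stably expressing M1 receptor (2000/well) were cultured 16–30 h, then exposed to compounds with a small lithium addition for 30 min at 37C. IP1 was measured by TR-FRET competition; AC50 from Hill fits.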
# Epigenetic reg: Quantitative High-Throughput Screen for Regulators of Epigenetic Control. murine LDR cells, GFP reporter derepression, 30 h. Potency, µM (top dose mostly 53.9 µM), inactives show top-dose GFP activation, usual class: activators. actives 0.2% (n = 280,000); also: % of control where 0% means no effect; nearly all actives have a fitted effect of over 60% in size
#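 Reporter derepression read as number of fluorescent GFP-positive objects, 20-120 um in size, counted by laser-scanning cytometer. Mouse LDR line with an epigenetically silenced CMV-GFP locus; compound incubation 30 h, 37 C.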
# GCN5L2 inh: qHTS Assay for Inhibitors of GCN5L2; Histone acetyltransferase KAT2A (Homo sapiens), Q92830; AID 504327, 2011; actives 0.21% (n = 390,000); Potency, µM (titrated, usually from 58.9 µM), inactives show at the highest dose activity change, negative = inhibition, usual class: inhibitors; GCN5L2 HAT assay, ThioGlo1 CoA-SH fluorescence; also: % is scaled to controls: 0 for no effect and ±100 for the full control effect
#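 GCN5L2 (20nM final) in 50mM HEPES, 0.1mM EDTA pH 7.5, 0.01% Tween-20 was preincubated 15 min at room temperature with compound, then given ThioGlo1 (50uM), H3(1-25) peptide (75uM) and acetyl-CoA (70uM); CoA-thiol fluorescence (Ex340/Em540) was read at 0 and 20 min.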
# Starred values were filed as active, the others as inactive; ? = inconclusive; . = not tested or not shown; [ ] = another dose, or the depositor's remark. An excerpt weighted towards active compounds, which were near 3.6% of everything screened. Unless noted, calls follow the shape of the dose curve; as a rule, active = well fitted curve in the direction sought with a large enough effect; inconclusive = small, poorly fitted or top-dose-only effect, or another doubt; inactive = no such curve, though single readings can be large; an effect the other way counts as inactive or inconclusive. Potency is read from the fitted curve at half-maximal effect.
SMILES,Sfp PPTase inh,JMJD2E inh,NPSR antagonist,IMPase Li inh,Epigenetic reg,GCN5L2 inh
O=CN/C=C/c1cc(F)cc(F)c1F,32.5%,-10.8%,.,9.7%,1.1%,.
CCOC(=O)c1c(C)n(-c2ccc(C)cc2)c2ccc(OCC(O)CN3CCN(C)CC3)cc12 (centres undefined),39.8µM*,?,-10.7%,21.7%,1.8%,-6.4%
CCC(=O)Nc1ncc2c(n1)CC(c1ccco1)CC2=O (centres undefined),-29.6%,-3.4%,-0.8%[46.1 µM],-5.8%,-1.0%,0.5%
COc1ccc2c(c1)[N+](=O)C(/C(C)=N/NC(N)=S)=C(C)[N+]2=O,.,.,.,-1.0%,.,.
Cc1cc(-c2csc(NC(=O)c3ccc(=O)n(C)n3)n2)c(C)n1CC1CCCO1 (centres undefined),50.1µM*,-21.7%,-10.9%[46.1 µM],-4.0%[38.3 µM],-1.1%,-5.6%
COc1ccc(SCC(Cc2ccccc2)N2CCN(CC(C)C)CCC2=O)cc1 (centres undefined),-22.5%,.,.,.,.,.
O=C(CSc1nnc(C2CC2)n1Cc1ccccc1)N1CCN(S(=O)(=O)c2ccccc2)CC1,-4.8%,2.3%,-23.5%[46.1 µM],4.8%[38.3 µM],-0.9%,-8.1%
COc1ccccc1/C=C1\SC(N2CCC(C)CC2)=NC1=O,-10.5%,.,.,.,.,-23.5%
O=C1NC(=NCc2ccccc2)S/C1=C/c1ccc(O)cc1,25.1µM*,-0.8%,-18.1%,-6.9%,1.0%,-18.6%
Cc1ccc(O)c(CO)n1,3.0%,?,-20.4%,.,-0.8%,-16.4%
Cc1ccc(CNC(=O)Nc2ccccc2)cc1,6.0%,-3.3%,-7.8%[46.1 µM],20.7%[38.3 µM],0.0%,4.8%
Nc1cc(=O)[nH]c(=O)n1Cc1ccccc1,11.4%,-4.5%,8.4%,-7.3%,-0.1%,-0.1%
C[N+]1(CC2COC(c3ccccc3)(C3CCCCC3)O2)CCCCC1 (centres undefined),2.6%,.,.,.,.,22.4µM*
CCN1CCN(Cc2ccc(NC(=O)c3ccc(C)c(NC(=O)c4c[nH]c5cc(C(F)(F)F)ccc5c4=O)c3)cc2C(F)(F)F)CC1,79.4µM*,12.3%,?,.,-3.2%,6.5%
COc1ccc(NC(=S)N(Cc2ccc(Cl)cc2)Cc2ccc(C(=O)O)cc2)cc1Cl,50.1µM*,-5.7%,-38.9%,-4.3%,-1.8%,-2.2%
COC(=O)C1(C)NCCc2c1[nH]c1ccccc21 (centres undefined),.,.,.,.,.,2.1%
COC(=O)/C=C1\SC(=NC(=O)c2cccc(Cl)c2)NC1=O,44.7µM*,7.9%,-6.4%[46.1 µM],-9.0%[38.3 µM],-1.1%,11.7%
O=C(O)CCSC1CC(=O)N(c2ccccc2)C1=O (centres undefined),9.4%,.,.,.,.,0.8%
O=C(c1cccs1)N1N=C(c2ccc(O)cc2)CC1c1ccccc1 (centres undefined),17.8µM*,-8.9%,-51.3%,13.7%,2.4%,-1.4%
COc1ccc(CCNC(=O)c2ccc3c(c2)NC(=O)C(CSCc2cc(C)ccc2C)N3)cc1OC (centres undefined),44.7µM*,.,.,.,.,28.2µM*
Cc1ccccc1CN1CCC(CNc2ncnc3onc(-c4ccc(Cl)cc4)c23)CC1,.,.,.,.,-1.3%,4.5%
O=C1/C(=C\c2ccco2)SC(=S)N1c1ccccc1,?,20µM*,-19.5%,-3.7%,2.9%,-16.2%
Cc1ccc(S(=O)(=O)N(C)c2cccc3cccnc23)cc1,9.7%,.,.,.,.,.
CCC(=O)Nc1ccc2c(c1)nc(CN1CCN(C(C)=O)CC1)n2C,-0.4%,-1.3%,-6.6%[46.1 µM],-23.8%[38.3 µM],-4.5%,31.6µM*
Cc1ccnc(NS(=O)(=O)c2ccc(NC(=O)c3cc(=O)c4ccc(C)c(C)c4o3)cc2)n1,.,.,.,.,1.9%,-2.4%
SMILES,Sfp PPTase inh,JMJD2E inh,NPSR antagonist,IMPase Li inh,Epigenetic reg,GCN5L2 inh
CCN1C(=O)[C@H]2[C@H]3[C@H](O)[C@H](O)C/C(=N/OCC(C)C)[C@@H]3CC[C@@H]2C1=O,3.3%,.,.,.,0.8%[10.1 µM],.
O=C(c1cccs1)N1N=C(c2ccccc2)CC1c1ccccc1 (centres undefined),39.8µM*,?,?,18.9%,-3.4%,-2.2%
O=C1[C@H]2[C@H]3[C@H](O)[C@H](O)C/C(=N/OCc4ccccc4)[C@@H]3CC[C@@H]2C(=O)N1C[C@@H]1CCCO1,-1.5%,.,.,.,0.8%[10.1 µM],.
CC[C@H](C)[C@H](NC(=O)[C@H](Cc1ccc(O)cc1)NC(=O)[C@H](Cc1cnc[nH]1)NC(=O)[C@H](CCCNC(=N)N)NC(=O)[C@H](CC(C)C)NC(=O)[C@H](C)NC(=O)[C@@H](N)CO)C(=O)N[C@@H](CC(N)=O)C(=O)N[C@@H](CC(C)C)C(=O)N[C@H](C(=O)N[C@H](C(=O)N[C@@H](CCCNC(=N)N)C(=O)N[C@@H](CCC(N)=O)C(=O)N[C@@H](CCCNC(=N)N)C(=O)N[C@@H](Cc1ccc(O)cc1)C(N)=O)[C@@H](C)O)[C@@H](C)CC,11.4%,.,.,.,.,-6.3%
FC(F)(F)c1cccc(-n2c(Cn3nnc4ccccc43)n[nH]c2=S)c1,89.1µM*,-7.0%,0.0%,.,3.1%,-13.0%
Cc1cccnc1NCc1ccc(O)c2ncccc12,15.9%,17.8µM*,-4.4%[7.67 µM],-4.9%[38.3 µM],6.31µM*,-2.7%
C=CCN=c1scc(C)n1/N=C/c1ccc(O)c(O)c1,31.6µM*,15.8µM*,-19.5%,18.3%,?,-9.4%
Cc1cccc(C(CC(=O)NCc2ccco2)c2ccccc2)c1O (centres undefined),3.1%,-12.8%,-9.0%,2.6%,-0.1%,-8.9%
COc1ccc(N2CCN(C(=O)/C=C/c3ccco3)CC2)cc1,-19.8%,-18.4%,-15.1%,7.4%,-1.9%,-12.3%
COc1ccc2cc(CN(CC3COCCO3)S(=O)(=O)c3ccc(Cl)cc3)c(=O)[nH]c2c1 (centres undefined),10.0%,?,?,7.08µM*,0.0%,-4.1%
Cc1ccc(C2C3=C(CC(C)(C)CC3=O)Nc3[nH]c(=S)[nH]c(=O)c32)cc1 (centres undefined),14.1µM*,?,-7.9%[46.1 µM],1.1%,-0.9%,2.8%
O=c1nc2s/c(=C\c3ccco3)c(=O)n2nc1Cc1ccc(F)cc1,44.7µM*,-7.8%,-8.2%[46.1 µM],17.4%[38.3 µM],-1.0%,?
COc1cccc(Cn2c(=O)c(-c3ccc(Cl)cc3)nc3cnc(OC)nc32)c1,-8.1%,.,.,1.2%,.,-21.2%
O=C(O)c1ccc(CSc2nc3ccccc3c(=O)n2-c2ccccc2)cc1,24.8%,.,.,.,.,-14.9%
